According to PubChem BioAssay AID371 (SRMLSC, 2006):
In all, about 3,300 compounds went through this assay and about 280 (8.5%) were called active. This is one part of a sample in which actives are shown more often than they occur.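 The calls were made as follows: active = mean growth inhibition over the two runs of 50% or more; inactive = mean growth inhibition under 50%.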

Assay: A549 NSCLC cell proliferation inhibitors – ATP luminescence, human non-small cell lung line, primary screen (AID 371);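 also: compound exposure lasted 72 h before the ATP read; 0% = untreated cell signal and 100% = no luminescence left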
Conditions: at 10 µM, hits give high values

Structure (SMILES) | growth inhibition
COc1cccc(-c2nnc3sc(C4CCCCC4)nn23)c1 | 73.3% (active)
NC(=O)/C(=N\O)c1ccccc1 | 2.31% (inactive)
CCCOC(=O)CSC1=C(C#N)C(c2ccc3c(c2)OCO3)CC(=O)N1 (stereo unspecified) | 50.4% (active)
COC(=O)NCC12CC3CC(C1)CC(CNC(=O)OC)(C3)C2 | 2.32% (inactive)
O=C1CC(NCc2ccc3c(c2)OCO3)C(=O)N1Cc1ccc2c(c1)OCO2 (stereo unspecified) | 0.14% (inactive)
CC(C)c1nc(NCCN2CCOCC2)c(C#N)c2c1COC(C)(C)C2 | 20.7% (inactive)
Cc1cc(=O)oc(C)c1C(=O)NCC(C)NC(=O)c1c(C)cc(=O)oc1C (stereo unspecified) | 0.25% (inactive)
CCOC(=O)/C(C#N)=C1/SC(CCO)C(=O)N1c1ccccc1 (stereo unspecified) | -8.59% (inactive)
Clc1ccc(-c2nn3c(-c4cccc(Cl)c4)nnc3s2)cc1 | 22.7% (inactive)
O=c1[nH]c(=O)n([C@H]2C[C@H](O)[C@@H](CO)O2)cc1F | 71% (active)
CCc1cccc(C)c1N(C(=O)Cn1c(=O)[nH]c2ccccc21)C(C)COC (stereo unspecified) | 17.6% (inactive)
CC(C)(C)c1ccc(C(O)CCCN2CCC(C(O)(c3ccccc3)c3ccccc3)CC2)cc1 (stereo unspecified) | 95.9% (active)
Cc1ccc2[nH]c3c(N4CCN(Cc5ccc6c(c5)OCO6)CC4)ncnc3c2c1 | 83.9% (active)
COc1cccc(OC)c1OCC(C)CNCC1CCCO1 (stereo unspecified) | 3.8% (inactive)
O=C(Nc1ccc2c(c1)OCO2)c1cc2n(n1)C(C(F)(F)F)CC(c1ccccc1)N2 (stereo unspecified) | 10.4% (inactive)
COC(=O)/C=c1/s/c(=C(/C#N)C(=O)N2CCCCC2)n(-c2ccccc2)c1=O | -4.39% (inactive)
CN(C)CCCn1c(NC(=O)C2CCCCC2)nc2ccccc21 | 1.53% (inactive)
COc1ccc(OC)c(C2/C(=C(\O)c3ccc4c(c3)OCCO4)C(=O)C(=O)N2CCCN(C)C)c1 (stereo unspecified) | 7.35% (inactive)
COc1cccc(-c2nc(N3CCN(Cc4ccccc4)CC3)c3ccccc3n2)c1O | 6.86% (inactive)
COc1ccc(C(O)C(CN2CCOCC2)c2ccccc2)cc1 (stereo unspecified) | 2.01% (inactive)
CCOc1nc(-c2ccncc2)nc2ccccc12 | 10.3% (inactive)
Cc1ccc2c(c1)[C@@H]1CN(C)CC[C@@H]1N2S(=O)(=O)c1ccc(F)cc1 | 10.7% (inactive)

Structure (SMILES) | growth inhibition
O=C(NCCN1CCOCC1)c1cc2n(n1)C(C(F)(F)F)CC(c1ccc(F)cc1)N2 (stereo unspecified) | 2.7% (inactive)
CCCCOc1ccc(C(=O)CCN2CCCCC2)cc1 | -1.37% (inactive)
Cc1noc(NS(=O)(=O)c2ccc(NC(=O)COc3ccccc3)cc2)c1C | -8.3% (inactive)
CCn1cc(C(=O)NCC2CCCO2)c(=O)c2cc(F)c(N3CCN(C)CC3)cc21 (stereo unspecified) | -0.9% (inactive)
Cc1nc(SCC(=O)Nc2ccc3c(c2)OCO3)c(C#N)c2c1CCCC2 | 18.5% (inactive)
CCCCC(=O)O[C@]1(C(=O)CO)CC[C@H]2[C@@H]3CCC4=CC(=O)CC[C@]4(C)[C@H]3[C@@H](O)C[C@@]21C | 21.6% (inactive)
CC1(C)CC(=O)C(C=N)=C(O)C1 | 1.41% (inactive)
COCCn1c(N)c(C(=O)NCC2CCCO2)c2nc3ccccc3nc21 (stereo unspecified) | 23.5% (inactive)
CCCC(=O)Nn1cnc2c(c1=O)C1(CCCC1)Cc1ccccc1-2 | 5.85% (inactive)
O=C1c2ccccc2C(=O)N1c1ncccn1 | 8.95% (inactive)
O=C(Nc1ccccn1)NC(C(F)(F)F)C(F)(F)F | 0.87% (inactive)
CCN(CC)C(=O)COn1c(SCC(=O)N(CC)CC)nc2ccccc2c1=O | -4.27% (inactive)
CC(C)Cc1nc(N2CCN(C(=O)C(C)C)CC2)c(C#N)c2c1CCC2 | 42.3% (inactive)
Cc1csc2nc(CSc3nc4ccccc4o3)cn12 | 29.3% (inactive)
CCOc1ccc(/C(O)=C2/C(=O)C(=O)N(CCN(C)C)C2c2ccccc2)cc1Cl (stereo unspecified) | -0.75% (inactive)
Cn1ncc(N=Cc2c(O)ccc3ccccc23)c1C(=O)N1CCOCC1 | 3.71% (inactive)
CCCCN(CCCC)c1nc2ccccc2nc1C(C#N)C(=O)NCCCOC (stereo unspecified) | 9.29% (inactive)
Clc1ccc(-n2ncc3c(NCc4ccco4)ncnc32)cc1 | 51.6% (active)
CC1(C)Cc2c(c(N3CCOCC3)nc3sc4c(NCc5ccco5)nnnc4c23)CS1 | 32.9% (inactive)
CCOC(=O)C1=C(CSc2nc3c(cc2C#N)CCC3)OC(N)=C(C#N)C1c1ccccc1 (stereo unspecified) | 21% (inactive)
COc1cc2nc(-c3ccccc3)nc(N3CCCC3)c2cc1OC | 2.86% (inactive)
O=C(Nc1ccccn1)c1ccc(=O)[nH]n1 | 5.88% (inactive)

Structure (SMILES) | growth inhibition
Cc1cc(O)ccc1-c1cnc2ccccc2n1 | 13% (inactive)
Cn1nnnc1-c1cc(Br)ccc1NC(=O)c1ccccc1 | 10.8% (inactive)
OCCOCCN1CCN(C(c2ccccc2)c2ccc(Cl)cc2)CC1 (stereo unspecified) | 1.66% (inactive)
COC(=O)/C(=C1/Oc2cc(C)oc(=O)c2S1)C(F)(F)F | 76.1% (active)
COC(=O)c1ccc(=O)n(Cc2ccc3c(c2)OCO3)c1 | 8.75% (inactive)
CCOc1ccc(-n2c3nc4ccccc4nc3c3c(=O)n(Cc4ccco4)cnc32)cc1 | 14.6% (inactive)
CCN1CC2=C(OC(N)=C(C#N)C2c2ccccc2)/C(=C\c2ccccc2)C1 (stereo unspecified) | 46.8% (inactive)
CCCC1C2C(=O)N(c3ccccc3OC)C(=O)C2ON1c1ccccc1 (stereo unspecified) | 5.99% (inactive)
CCOc1ccc(Cc2nc(N)nc(N)n2)cc1 | 2.96% (inactive)
N#Cc1nc(-c2ccccc2Cl)oc1N1CCCCC1 | 25.2% (inactive)
C=C1[C@@H](C)C2[C@H](Cc3ccccc3)NC(=O)[C@]23OC(=O)CC[C@H](O)CCC[C@H](C)C/C=C/[C@H]3[C@@H]1O (stereo partly specified) | 61% (active)
COCCNc1nc2c(c(=O)n(Cc3ccc(OC)cc3)c(=O)n2C)n1C | 12.2% (inactive)
CCCSc1nc(O)c(C2OC(=O)c3c2ccc(OC)c3OC)c(=O)n1C (stereo unspecified) | 3.43% (inactive)
COC(=O)c1ccccc1NC(=O)C1COc2ccccc2O1 (stereo unspecified) | 11.9% (inactive)
CC(C)C1C(C#N)=C(N)Oc2n[nH]c(C(C)(C)C)c21 (stereo unspecified) | -3.11% (inactive)
Cc1ccc(-c2nn(CCC(=O)NCC3CCCO3)c(=O)c3ccccc23)cc1 (stereo unspecified) | 17.4% (inactive)
c1cc2c(cc1C1=Nn3c(nnc3C3CCCCC3)SC1)OCO2 | 50.2% (active)
CCN1CCc2c(C#N)c(N3CCOCC3)nc(NCCO)c2C1 | 6.84% (inactive)
COc1cccc(OCCN2CCN(c3ncnc4c3cnn4-c3ccccc3)CC2)c1 | 46.7% (inactive)
CNCCCC1c2ccccc2C=Cc2ccccc21 | 60% (active)
Cc1nc2sc(C)c(C)c2c(=O)o1 | 3.93% (inactive)
COc1cccc(Cn2c(NCc3ccco3)nc3c2c(=O)n(C)c(=O)n3C)c1 | 51.8% (active)
